Compounds without any hit were thinned out: in the full panel of roughly 83,000, 20% have a hit.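 Assay: single dose, 48 h. Readout: percent growth (0 = no net growth; negative = cell death). Active: <10.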 The source made the active and inactive calls.
system: T-47D breast; test: NCI-60 one-dose screen, 48 h (100 = growth as untreated, 0 = no growth, -100 = all killed); settings: 10 µM

SMILES	growth
COc1ccc2nc(Cl)c(Cn3nnc(Cc4ccccc4)n3)cc2c1	2.44% (active)
C=C/C(C)=C/C[C@]1(C)[C@H](C)[C@@H](OC(=O)CCC)[C@H](O)[C@@]23C(=C[C@H](OC)C[C@@H]12)[C@@H](OC(=O)CCC)O[C@H]3OC(C)=O	-40% (active)
COc1ccc(-c2cc(-c3cc(OC)ccc3OC)nc(N)c2C#N)cc1	54.4% (inactive)
COc1ccc(-c2nn(-c3cccc(Cl)c3)cc2-c2cc(-c3ccccc3)nc(N)n2)cc1	46.5% (inactive)
COc1ccccc1-n1c(-c2sc(NC(C)=O)nc2C)n[nH]c1=S	106% (inactive)
COc1cc2c3c(n(C4CCN(C)CC4)c(=O)c2cc1OC)-c1cc2c(cc1C3=O)OCO2	31% (inactive)
COc1cc(-c2ccc[nH]2)[nH]c1/C=C1\N=C(C)C(C(=O)NC(C)C)=C1C	34% (inactive)
COc1ccc(-c2nn(-c3cccc(Cl)c3)cc2C=C(C#N)C#N)cc1	21.1% (inactive)
Fc1ccc2[nH]cc(-c3nc(-c4ccsc4)cs3)c2c1	57% (inactive)
CCn1c2ccc(O)cc2c2c(C)c3c[n+](C)ccc3c(C)c21	-6.62% (active)
CC[C@H]1OC(=O)[C@H](C)[C@@H](O[C@H]2C[C@@](C)(OC)[C@@H](O)[C@H](C)O2)[C@H](C)[C@@H](O[C@@H]2O[C@H](C)C[C@H](N(C)C)[C@H]2O)[C@](C)(OC)C/C(C)=C2/O[C@@]1(C)C=C2C	41.8% (inactive)
N#Cc1c(-c2ccc(Cl)cc2)cc(-c2cc(O)ccc2O)nc1N	8.26% (active)
COc1cc2c3c(n([C@@H]4CCOC4)c(=O)c2cc1OC)-c1cc2c(cc1C3=O)OCO2	21.7% (inactive)
COc1ccc(-c2cc(-c3ccccc3)nc(SCCCCCCC(=O)NO)n2)cc1	33.5% (inactive)
COc1ccc(-c2nn(-c3cccc(Cl)c3)cc2-c2c(C#N)c(=O)n3[nH]c(-c4ccccc4)nc3c2C#N)cc1	73.9% (inactive)
Clc1nc2ccccc2cc1Cn1nnc(Cc2ccccc2)n1	26.1% (inactive)
CN1CCc2c(sc3nc4n(-c5ccc(Cl)cc5)cnn4c(=O)c23)C1	91.8% (inactive)
O=C(CCCCNC(=O)c1nc(-c2ccccc2)n(-c2ccccc2)n1)NO	35% (inactive)
Cc1c2c[n+](C(C)C)ccc2c(C)c2c1[nH]c1ccccc12	-13.7% (active)
Cc1c2cnccc2c(C)c2c1c1cc(O)ccc1n2C(C)C	3.1% (active)

SMILES	growth
CC(C)(C)OC(=O)CN1CCc2c(sc3ncnc(N/N=C/c4cccc5ccccc45)c23)C1	26.4% (inactive)
Nc1nc(-c2cccnc2)nc2c1sc(=S)n2-c1ccccc1	90.8% (inactive)
CC(C)(C)OC(=O)N1CCc2c(sc3ncnc(N/N=C/c4cccc(Br)c4)c23)C1	20.2% (inactive)
O=C(CCCSc1nc(-c2ccc(Cl)cc2)cc(-c2ccc(Cl)cc2)n1)NO	24.6% (inactive)
CN1CCc2c(sc3nc4n(-c5ccc(Cl)cc5)c(=O)[nH]n4c(=O)c23)C1	87.6% (inactive)
CCNc1nc(C(F)(F)F)nc2c1sc(=S)n2-c1ccccc1	73.9% (inactive)
Cc1cc(NC(=O)c2ccc(C)c(Nc3nccc(-c4cccnc4)n3)c2)cc(-n2cnc(C)c2)c1	-4.71% (active)
c1cncc(-c2csc(-c3c[nH]c4ccccc34)n2)c1	64.1% (inactive)
Cc1ccc(NC(=S)NNC(=S)Nc2ccc(C)cc2)cc1	46.8% (inactive)
Cc1ccc(C2=NN(c3ccc(S(C)(=O)=O)cc3)C(=O)CC2)cc1	32.7% (inactive)
CCc1ccc(C2=NN(c3ccc(S(C)(=O)=O)cc3)C(=O)CC2)cc1	41.4% (inactive)
COc1ccc(-c2nn(-c3cccc(Cl)c3)cc2/C=C2\NC(=S)N(c3ccc(Cl)cc3)C2=O)cc1	11.9% (inactive)
COc1ccc(-c2nn(-c3cccc(Cl)c3)cc2-c2c(C#N)c(=O)n3[nH]c(-c4ccc(C)cc4)nc3c2C#N)cc1	55.6% (inactive)
c1cnc2[nH]cc(-c3nc(-c4ccsc4)cs3)c2c1	66.1% (inactive)
O=C1NC(=O)c2c(CCCSc3nc4ccccc4c(=O)n3CCc3ccccc3)cccc21	79.1% (inactive)
CCOC(=O)c1sc2ncnc(Nc3ccc4c(cnn4C(=O)Nc4ccc(C)c(Cl)c4)c3)c2c1C	101% (inactive)
Nc1ccccc1NC(=O)c1ccc(CCCC(=O)Nc2ccc(C3CC3N)cc2)cc1 (centres undefined)	7.85% (active)
Cc1c(O)c(=O)ccn1C1CCC(CC2CCC(n3ccc(=O)c(O)c3C)CC2)CC1 (centres undefined)	32.3% (inactive)
Cc1c2cnccc2c(C)c2c1oc1ccccc12	77.5% (inactive)

system: BT-549 breast; test: as above; settings: 10 µM

SMILES	growth
COc1ccc2nc(Cl)c(Cn3nnc(Cc4ccccc4)n3)cc2c1	20.3% (inactive)
C=C/C(C)=C/C[C@]1(C)[C@H](C)[C@@H](OC(=O)CCC)[C@H](O)[C@@]23C(=C[C@H](OC)C[C@@H]12)[C@@H](OC(=O)CCC)O[C@H]3OC(C)=O	-48.3% (active)
COc1ccc(-c2cc(-c3cc(OC)ccc3OC)nc(N)c2C#N)cc1	24.7% (inactive)
COc1ccc(-c2nn(-c3cccc(Cl)c3)cc2-c2cc(-c3ccccc3)nc(N)n2)cc1	73% (inactive)
COc1ccccc1-n1c(-c2sc(NC(C)=O)nc2C)n[nH]c1=S	93.8% (inactive)
COc1cc2c3c(n(C4CCN(C)CC4)c(=O)c2cc1OC)-c1cc2c(cc1C3=O)OCO2	59.7% (inactive)
COc1cc(-c2ccc[nH]2)[nH]c1/C=C1\N=C(C)C(C(=O)NC(C)C)=C1C	43.8% (inactive)
COc1ccc(-c2nn(-c3cccc(Cl)c3)cc2C=C(C#N)C#N)cc1	-34.8% (active)
Fc1ccc2[nH]cc(-c3nc(-c4ccsc4)cs3)c2c1	96.9% (inactive)
CCn1c2ccc(O)cc2c2c(C)c3c[n+](C)ccc3c(C)c21	-13% (active)
CC[C@H]1OC(=O)[C@H](C)[C@@H](O[C@H]2C[C@@](C)(OC)[C@@H](O)[C@H](C)O2)[C@H](C)[C@@H](O[C@@H]2O[C@H](C)C[C@H](N(C)C)[C@H]2O)[C@](C)(OC)C/C(C)=C2/O[C@@]1(C)C=C2C	78.7% (inactive)
N#Cc1c(-c2ccc(Cl)cc2)cc(-c2cc(O)ccc2O)nc1N	22.6% (inactive)
COc1cc2c3c(n([C@@H]4CCOC4)c(=O)c2cc1OC)-c1cc2c(cc1C3=O)OCO2	46.2% (inactive)
COc1ccc(-c2cc(-c3ccccc3)nc(SCCCCCCC(=O)NO)n2)cc1	85.4% (inactive)
COc1ccc(-c2nn(-c3cccc(Cl)c3)cc2-c2c(C#N)c(=O)n3[nH]c(-c4ccccc4)nc3c2C#N)cc1	84.4% (inactive)
Clc1nc2ccccc2cc1Cn1nnc(Cc2ccccc2)n1	38.9% (inactive)
CN1CCc2c(sc3nc4n(-c5ccc(Cl)cc5)cnn4c(=O)c23)C1	93.4% (inactive)
O=C(CCCCNC(=O)c1nc(-c2ccccc2)n(-c2ccccc2)n1)NO	94.7% (inactive)
Cc1c2c[n+](C(C)C)ccc2c(C)c2c1[nH]c1ccccc12	2.83% (active)
Cc1c2cnccc2c(C)c2c1c1cc(O)ccc1n2C(C)C	-2.72% (active)

SMILES	growth
CC(C)(C)OC(=O)CN1CCc2c(sc3ncnc(N/N=C/c4cccc5ccccc45)c23)C1	64.3% (inactive)
Nc1nc(-c2cccnc2)nc2c1sc(=S)n2-c1ccccc1	101% (inactive)
CC(C)(C)OC(=O)N1CCc2c(sc3ncnc(N/N=C/c4cccc(Br)c4)c23)C1	79.4% (inactive)
O=C(CCCSc1nc(-c2ccc(Cl)cc2)cc(-c2ccc(Cl)cc2)n1)NO	31.9% (inactive)
CN1CCc2c(sc3nc4n(-c5ccc(Cl)cc5)c(=O)[nH]n4c(=O)c23)C1	94% (inactive)
CCNc1nc(C(F)(F)F)nc2c1sc(=S)n2-c1ccccc1	95.2% (inactive)
IC(I)I	103% (inactive)
Cc1cc(NC(=O)c2ccc(C)c(Nc3nccc(-c4cccnc4)n3)c2)cc(-n2cnc(C)c2)c1	41.1% (inactive)
c1cncc(-c2csc(-c3c[nH]c4ccccc34)n2)c1	89.2% (inactive)
Cc1ccc(NC(=S)NNC(=S)Nc2ccc(C)cc2)cc1	71.7% (inactive)
Cc1ccc(C2=NN(c3ccc(S(C)(=O)=O)cc3)C(=O)CC2)cc1	11.3% (inactive)
CCc1ccc(C2=NN(c3ccc(S(C)(=O)=O)cc3)C(=O)CC2)cc1	21.9% (inactive)
COc1ccc(-c2nn(-c3cccc(Cl)c3)cc2/C=C2\NC(=S)N(c3ccc(Cl)cc3)C2=O)cc1	-13% (active)
COc1ccc(-c2nn(-c3cccc(Cl)c3)cc2-c2c(C#N)c(=O)n3[nH]c(-c4ccc(C)cc4)nc3c2C#N)cc1	43.4% (inactive)
c1cnc2[nH]cc(-c3nc(-c4ccsc4)cs3)c2c1	96.1% (inactive)
O=C1NC(=O)c2c(CCCSc3nc4ccccc4c(=O)n3CCc3ccccc3)cccc21	92.6% (inactive)
CCOC(=O)c1sc2ncnc(Nc3ccc4c(cnn4C(=O)Nc4ccc(C)c(Cl)c4)c3)c2c1C	102% (inactive)
Nc1ccccc1NC(=O)c1ccc(CCCC(=O)Nc2ccc(C3CC3N)cc2)cc1 (centres undefined)	47.4% (inactive)
Cc1c(O)c(=O)ccn1C1CCC(CC2CCC(n3ccc(=O)c(O)c3C)CC2)CC1 (centres undefined)	31.5% (inactive)
Cc1c2cnccc2c(C)c2c1oc1ccccc12	80.9% (inactive)

Source: PubChem BioAssay (NCI)
